Source: PubChem BioAssay AID589 (National Center for Advancing Translational Sciences (NCATS), 2007)
Screen size: about 59,000 compounds; about 6,200 (11%) were called active. Not shown: some 9% with an inconclusive outcome. Cut-off read from the data, not from the text of the source: active = max dye-equivalent concentration above about 10 nM; inconclusive = mostly about 1.1 nM to 9.6 nM; inactive = weaker than that. The sample as a whole holds a higher share of actives than the screen did.

Assay: qHTS Assay for Spectroscopic Profiling in 4-MU Spectral Region
Details: compound autofluorescence, 340/450 nm, 4-MU equivalents; hits give high values
Outline: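 Intrinsic fluorescence at 340/450 nm (ex/em) was read after 15 min at room temperature in pH 8.0, 100 mM Tris. Each compound concentration expressed as 4-MU-equivalent concentration from a six-point 4-MU standard series on each plate.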

Max dye-equivalent concentration, inactive:
Cc1cc(=O)[nH]c(SCc2cc(Cl)ccc2OC(F)F)n1, COC(=O)NC1(C(F)(F)F)NC(=O)N(C2CCCCC2)C1=O (centres undefined), COc1ccccc1N(CC(=O)N1CCCCC1)S(=O)(=O)c1ccccc1, COc1ccc(C2C3=C(CC(C)(C)CC3=O)Oc3ncn4nc(-c5cccnc5)nc4c32)cc1OC (centres undefined), CCC(=O)Nc1ccc2c(c1)nc(CCN1CCN(C)CC1)n2C, O=C(c1csnn1)N1CCC[C@@]2(CCN(Cc3nccs3)C2)C1, Cc1ccc2cccc(S(=O)(=O)N3CCN(c4ccccc4F)CC3)c2n1, Cc1nc2cnc(Oc3cccc(Cl)c3)nc2n(C2CC2)c1=O, C=CCNc1nnc(C)c2ccccc12, CSCCC(NS(=O)(=O)/C=C/c1ccccc1)C(=O)N1CCC(C)CC1 (centres undefined), O=C(Nc1ccc(S(=O)(=O)N2CCCC2)cc1Cl)C1=COCCO1, COc1ccc(Oc2ncc3nc(-c4ccc(F)cc4)c(=O)n(C)c3n2)cc1, O=C(C1=C(O)C(=O)N(Cc2ccccc2)C1c1cccnc1)c1ccco1 (centres undefined), C=C(C)Cn1c(SCC(=O)NCc2ccco2)nc2sc3c(c2c1=O)CCC3, CCOC(=O)N1CCN(Cc2oc(CO)cc(=O)c2O)CC1, O=C(c1ccco1)N1CCC[C@@]2(CCN(Cc3nccs3)C2)C1, Cn1nc(-c2ccc(N3CCOCC3)c(NC(=O)c3ccccc3)c2)c2ccccc2c1=O, COC(=O)c1ccccc1NC(=O)CN(Cc1ccccc1)S(C)(=O)=O, O=C(Cc1c(F)cccc1Cl)N1CCN(C(=O)c2ccco2)CC1, COCC(C)NC(=O)c1ccc(Cl)c(Cl)c1 (centres undefined), Cc1cc(NC(=O)CCC(=O)N(c2cccc(F)c2)C(C(=O)NC2CCCC2)c2ccncc2)no1 (centres undefined), COC(=O)[C@H](CCSC)NC(=O)Nc1ccc(OC)cc1, COc1ccccc1-c1cc(C(=O)NCCCn2ccnc2)no1, COc1ccccc1CNc1ncnc2ccc(-c3c(C)noc3C)cc12, CC(=O)Nc1cccc2c1[n+]([O-])c(C)c(C)[n+]2[O-], NC(=O)C1CCN(C(=O)c2ccc(C(F)(F)F)cc2)CC1, COc1ccc(OC)c([C@H](O)CNC(=O)CN)c1, CCCCCn1c(SCCC(C)C)nc2c1c(=O)[nH]c(=O)n2C, COC(=O)C1=C(C)OC(N)=C(C#N)C1c1cc(OC)ccc1OC (centres undefined), O=C(NCc1ccccn1)c1cnc2sccn2c1=O, N#Cc1ccc(CN2CCCC3(CCN(C(=O)c4ccco4)CC3)C2)cc1, CCCCOc1ccccc1/C=c1/sc2nc(-c3oc4ccccc4c3C)nn2c1=O, O=C(NCCCNC(=O)NC1CCCCC1)NC1CCCCC1, COc1ccc(C(=O)Nc2ccc(S(=O)(=O)Nc3onc(C)c3C)cc2)cc1OC, Nc1nc2n(n1)C(c1ccco1)CC(c1ccc(Cl)c(Cl)c1)N2 (centres undefined), CCn1nc(C(=O)OCC(=O)N2c3ccccc3CC2C)c2ccccc2c1=O (centres undefined), Cc1ccc(S(=O)(=O)N2CCC(C(=O)N[C@@H](C)C(=O)NCCc3ccccc3)CC2)cc1, N=C(CC(=O)Nc1ccccn1)c1ccccc1, Cc1ccc(C)c(S(=O)(=O)N2CC(=O)Nc3ccccc32)c1, O=C(Nc1cccc(F)c1)N1CC2(CCN(C(=O)c3cnccn3)CC2)C1, COc1ccc2oc(=O)c(C(=O)O)cc2c1, COC(=O)[C@@H]1[C@H]2C[C@H]3c4[nH]c5cc(OC)ccc5c4CCN3C[C@@H]2C[C@@H](OC(=O)c2cc(OC)c(OC)c(OC)c2)[C@@H]1OC, COC(C)(C)[C@]12CC(O)(C(C)C)ON1[C@H]1CCCCC1N2O (some centres undefined)

Max dye-equivalent concentration, active:
COCCNc1cc(-c2c(C)noc2C)ncn1 11 nM, CCOC(=O)c1cc(-c2ccc(Cl)s2)nc2c1c(C)nn2C 180 nM, Cc1cccc(-n2ncc3c(N4CCc5ccccc54)ncnc32)c1 18 nM, O=C(COc1ccc2c3c(c(=O)oc2c1)CCC3)NC1CCCCC1 64 nM, CCn1nc(NC(=O)c2ccco2)c2cc3ccc(C)cc3nc21 64 nM, COC(=O)c1cnn2c(C(F)(F)F)cc(-c3ccco3)nc12 970 nM, COc1cccc(N2CC(C(=O)Nc3c(C)cccc3C)CC2=O)c1 (centres undefined) 20 nM, O=c1[nH]c(=O)n(Cc2ccco2)c2c1C(C(F)(F)F)(C(F)(F)F)N=C(c1ccco1)N2 18 nM, CCOC(=O)N1CCN(C(=O)c2cc3c(ccc4ccccc43)oc2=O)CC1 1500 nM, COCCn1c(=O)c(-c2cccs2)nc2cnc(N3CCN(C)CC3)nc21 14 nM, COc1ccc(CSc2nc(N3CCOCC3)c3c(c2C#N)CC(C)(C)OC3)cc1 30 nM
